Giardia kill = Small Molecules that selectively kill Giardia lamblia: qHTS; Giardia lamblia trophozoite viability; activity change, % at 7.66 µM, hits read low; 340,000 compounds, 0.15% hits; in the data active means activity change below about -80%; inconclusive means between about -30% and that limit;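 further: parasites exposed to compound for two days anaerobically before the ATP read; on the % scale 0 is the no-effect control and ±100 the full control effect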
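Media and compound were dispensed first, then trophozoites at 100 cells/well; plates sat 48 hrs at 37 deg C without oxygen before ATP luminescence reagent was added and read after 15-30 min at room temperature.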
uPA surface inh = qHTS for Inhibitors of Cell Surface uPA Generation; AID 540303, 2011; Potency, µM (top dose mostly 38.3 µM), for the others: at the top dose activity change, negative = inhibition, usual class: inhibitors; 330,000 compounds, 0.31% hits; cell surface uPA generation assay, qHTS; active means well fitted inhibition curve with a large enough effect; inconclusive means small, poorly fitted or top-dose-only effect; inactive means no such curve, though single readings can be large or run the other way; tested in mouse RAW 264.7 cells; further: potency means the concentration at half of the fitted maximal effect; on the % scale 0 is the no-effect control and ±100 the full control effect; nearly all actives have a fitted effect of over 55% in size
Mito fusion yeast = qHTS Assay for Small Molecule Inhibitors of Mitochondrial Division or Activators of Mitochondrial Fusion; S. cerevisiae fusion-defective mutant growth rescue, CellTiterGlo 48 h; AID 485298, 2010; 320,000 compounds, 0.23% hits; Potency, µM (doses to about 46.1 µM), without a hit: at the highest dose growth rescue (activation), usual class: activators; further: potency means the concentration at half of the fitted maximal effect; % of control where 0% means no effect; nearly all actives have a fitted effect of over 45% in size
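Yeast fusion mutant, YPEG (non-fermentable carbon), compound, 48 h at 37C non-permissive; CellTiterGlo added, 10 min RT, luminescence read. Rescued growth = division inhibition.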
B2AR arrestin = qHTS assay of beta-arrestin-biased ligands of beta2-adrenergic receptor; Beta-2 adrenergic receptor (Homo sapiens), P07550; beta-arrestin recruitment to beta2AR, cell-based reporter; Potency, µM (titrated, usually from 46.1 µM), inactives show top-dose activation, actives largely listed as activators; 330,000 compounds, 0.02% hits; AID 492947, 2010;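 further: potency means the concentration at half of the fitted maximal effect; 0% = DMSO controls and full agonism = EC100 isoproterenol or metaproterenol; nearly all actives have a fitted effect of over 65% in size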
Target sequence (P07550 whole entry, looked up): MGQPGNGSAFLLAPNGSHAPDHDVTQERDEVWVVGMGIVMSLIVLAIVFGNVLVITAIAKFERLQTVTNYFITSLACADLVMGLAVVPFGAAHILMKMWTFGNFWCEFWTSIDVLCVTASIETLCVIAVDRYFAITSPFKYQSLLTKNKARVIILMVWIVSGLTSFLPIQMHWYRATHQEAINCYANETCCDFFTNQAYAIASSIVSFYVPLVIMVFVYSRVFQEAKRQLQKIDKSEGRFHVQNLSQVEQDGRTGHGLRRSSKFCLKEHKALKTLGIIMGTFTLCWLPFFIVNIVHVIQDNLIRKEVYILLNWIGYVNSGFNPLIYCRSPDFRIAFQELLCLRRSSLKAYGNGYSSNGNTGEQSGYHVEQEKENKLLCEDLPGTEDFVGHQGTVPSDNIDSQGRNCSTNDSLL
ClpP mod = qHTS Assay for Activators of ClpP; AID 651965, 2013; Potency, µM (top dose mostly 57.5 µM), for the others: at the top dose activity change, negative = active; ATP-dependent Clp protease proteolytic subunit (Bacillus subtilis (strain 168)), P80244; 340,000 compounds, 1.9% hits; purified B. subtilis ClpP, FRET peptide cleavage, 20 min; active means well fitted falling curve with a large enough effect; inconclusive means small, poorly fitted or top-dose-only effect; inactive means no such curve, though single readings can be large or run the other way; further: potency means the concentration at half of the fitted maximal effect; the source files actives as falling curves though it sought activators and does not explain the sign; nearly all actives have a fitted effect of over 65% in size
Target sequence (P80244 whole entry, looked up): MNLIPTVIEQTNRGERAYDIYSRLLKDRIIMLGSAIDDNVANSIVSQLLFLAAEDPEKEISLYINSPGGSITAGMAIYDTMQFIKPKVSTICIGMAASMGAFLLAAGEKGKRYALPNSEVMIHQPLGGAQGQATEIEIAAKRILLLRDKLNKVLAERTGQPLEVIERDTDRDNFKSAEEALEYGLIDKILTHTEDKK
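Buffer: 100 mM Tris/HCl pH8, 100 mM KCl, 0.05% low protease BSA, 2.5% glycerol, 0.01% Tween-20. ClpP 10 microg/mL final; 20 min RT; delta FRET normalized to ADEP and DMSO controls.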
p53 reactivator = qHTS assay for re-activators of p53 using a Luc reporter; H1299 p53-A138V BP100-luciferase reporter, luminescence, 24 h; 320,000 compounds, 0.063% hits; Potency, µM (titrated, usually from 92.2 µM), for the others: at the top dose activity change, positive = activation, most hits filed as activators; AID 504706, 2011; further: potency means the concentration at half of the fitted maximal effect; % of control where 0% means no effect; nearly all actives have a fitted effect of over 45% in size
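H1299 (p53-null), stable ts p53-A138V + BP100-Luc; 1000 cells/well, Opti-MEM/10% FBS; cpd 4 pt, 1:5; 24 h, 37 deg C, 5% CO2; detection reagent 10 min RT; luminescence.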
Active calls of the source: *; ? = inconclusive; nt = not tested or not shown. Hits are enriched below; roughly 2.1% of the tested compounds scored in any of these assays. Unless noted, the call rests on the fitted dose curve; in most records, active means well fitted curve in the direction sought with a large enough effect; inconclusive means small, poorly fitted or top-dose-only effect, or another doubt; inactive means no such curve, though single readings can be large; an effect the other way counts as inactive or inconclusive.

SMILES	Giardia kill	uPA surface inh	Mito fusion yeast	B2AR arrestin	ClpP mod	p53 reactivator
COc1ccc(C)cc1NC(=O)c1cc2c(s1)CCC2	?	0%	25%	0%	-9%	?
Cc1cc(OCc2nn[nH]n2)c2c(C)c(CC(=O)O)c(=O)oc2c1	2	10%	-3%	0%	?	5%
CCCc1ccc(S(=O)(=O)Nc2ccc(C)c(NS(C)(=O)=O)c2)cc1	23	-3%	5.6µM*	0%	nt	-1%
O=S(=O)(Cc1ccccc1)c1ccccc1-c1nnc(-c2ccccc2)o1	1	-7%	-8%	0%	44%	-1%
CCCCc1nc(NCCNC(=O)c2ccco2)c(C#N)c2c1CSC(C)(C)C2	3	-3%	-16%	0%	25µM*	-1%
CCCn1nc(C(=O)N(C)CC(=O)Nc2ccc(OCC)c(OCC)c2)c2ccccc2c1=O	-3	2%	-3%	-1%	25µM*	-9%
O=C(Cn1nnnc1-c1ccccc1F)Nc1ccc(F)c(F)c1	nt	nt	nt	nt	1%	nt
CCC1(C)Cc2ccccc2-c2nc(NCCCO)n(-c3ccccc3)c(=O)c21 (configuration not stated)	-11	-3%	5%	0%	3.5µM*	-5%
CCC1CCCCN1CC(=O)Nc1cc(C)nn1-c1nc(C)cc(C)n1 (configuration not stated)	0	?	2%	35µM*	-2%	-3%
CCOc1cc(N2CCOCC2)c(OCC)cc1NC(=O)c1ccc(OC)cc1	2	-4%	4%	0%	nt	-3%
CCn1c(=O)c(=O)[nH]c2cc(C(=O)NC3CC3)ccc21	-21	1%	-3%	-1%	32µM*	-3%
COC(=O)Cc1c(C)c2ccc(OC(C)C)cc2oc1=O	10	?	4%	-1%	3%	7%
Cc1ccc(S(=O)(=O)Nc2ccc3c(c2)c(C(=O)OC(C)C)c(C)n3S(=O)(=O)c2ccc(C)cc2)cc1	nt	nt	nt	nt	-5%	nt
Cc1ccc(C)c(NC(=O)c2cnn(-c3cccc(F)c3)c2C2CCN(C(=O)OC(C)(C)C)CC2)c1	nt	nt	nt	nt	-8%	nt
COc1cc(CN(CC2CCCO2)C(=O)c2ccc(F)cc2)cc(OC)c1OC (configuration not stated)	nt	nt	nt	nt	-3%	nt
COc1ccc(NS(=O)(=O)c2ccc3oc4ccccc4c3c2)cn1	?	0%	25µM*	0%	-2%	10%
CN(C)S(=O)(=O)c1cccc(NC(=O)c2ccccc2OCc2ccc(F)cc2)c1	-4	nt	-4%	0%	20µM*	2%
CCOC(=O)N/N=C/c1cn(CCCOc2ccccc2)c2ccccc12	11	0%	14%	0%	28µM*	20%
Cn1cc([C@]2(O)C(=O)Nc3ccc(OC(F)(F)F)cc32)c2ccccc21	nt	nt	nt	nt	8%	nt
Cc1ccc(C)c(CNc2ccc(S(=O)(=O)N3CCCCC3)cc2)c1	13	2.5µM*	21%	0%	-17%	20%
O=C(/C=C/c1ccccc1[N+](=O)[O-])N1CCCCC1	-6	-5%	5%	0%	1%	24%
COc1ccc(-c2cn3cccnc3n2)cc1NC(=O)c1cc(C)cc(C)c1	nt	nt	nt	nt	4%	nt
CCCN1CCC(=NNc2ccc(S(N)(=O)=O)cc2[N+](=O)[O-])CC1	5	8%	-2%	0%	14µM*	4%
CCC[n+]1c(/C=C/c2c(OC)cc(OC)cc2OC)ccc2ccccc21	nt	nt	nt	nt	1%	nt
Cc1ncc(CO)c(/C=N/NC(=O)c2ccoc2C)c1O	27	-3%	-6%	0%	25µM*	30%
SMILES	Giardia kill	uPA surface inh	Mito fusion yeast	B2AR arrestin	ClpP mod	p53 reactivator
CCOc1ncccc1C(=O)Nc1ccc(Cl)c(S(=O)(=O)N2CCCC2)c1	-8	-4%	-4%	0%	-3%	-1%
COc1ccc2[nH]c(=O)c(CN(CC3CCCO3)C(=O)Nc3ccccc3OC)cc2c1 (configuration not stated)	2	-12%	3%	0%	28µM*	-4%
COc1ccc(-c2c(NC(=O)C(C)C)n(C)c3ccccc3c2=O)cc1	1	nt	2%	0%	28µM*	0%
O=C1SCCN1N=Cc1ccc([N+](=O)[O-])o1	-85*	-12%	nt	nt	nt	nt
Cc1cc(C)c2oc(C(=O)Nc3c(C)n(C)n(-c4ccccc4)c3=O)cc(=O)c2c1	nt	nt	nt	nt	0%	nt
Cc1cc(C)cc(NC(=O)c2cc(C)nc3ccccc23)c1	28	-2%	3%	0%	0%	nt
N#Cc1ccc(-c2ccco2)nc1SCc1ccccc1	2	-3%	17%	0%	10µM*	1%
CCC1(C)CC(=O)N(c2ccc(C(=O)O)c(O)c2)C1=O (configuration not stated)	-4	5%	0%	0%	25µM*	5%
CSc1ccc(C(O)c2ncc(-c3ccccc3F)[nH]2)cc1 (configuration not stated)	nt	nt	nt	nt	1%	nt
Cc1noc(C)c1COc1ccc(C(=O)NNC(=O)c2ccccc2F)cc1	-10	2.8µM*	0%	0%	0%	7%
Clc1cncc(Cl)c1NNc1c2ccccc2nc2ccccc12	-10	-2%	6%	0%	28µM*	0%
CC(C)Cc1nc(N2CCN(C(=O)c3ccco3)CC2)c(C#N)c2c1CCC2	19	-4%	?	0%	?	4%
CC(=O)c1cccc(NC(=O)Oc2ccccc2)c1	0	-4%	-2%	0%	0%	2%
COc1ccc(OCc2ccc(-c3nc(C#N)c(N4CCCCC4)o3)o2)cc1	nt	nt	nt	nt	28µM*	nt
c1ccc2oc(-c3ccc(Nc4nc(N5CCCCC5)nc(N5CCOCC5)n4)cc3)nc2c1	nt	nt	-1%	0%	nt	8%
O=C(CCl)N=c1sccn1Cc1ccccc1Cl	12	-5%	-4%	1%	nt	-12%
Oc1ccc2c(c1)oc1cc(O)ccc12	1	?	6%	0%	32µM*	?
COc1ccc(CC(=O)Nc2ccc(-c3nc4cc(C)ccc4o3)c(O)c2)cc1OC	11	4%	-2%	0%	35µM*	20%
CCOC(=O)c1sc2nc(N3CCOCC3)c3c(c2c1N)CCCC3	7	2%	0%	0%	32µM*	2%
NC(=O)c1ccccc1N=Cc1cccnc1	-25	4%	nt	nt	nt	nt

Assay outcomes (PubChem BioAssay)
